Results taken from paper PMC4336329 (PLoS ONE, 2015).
Among all 310,000 compounds or so, about 14,000 (4.5%) showed an effect of 50% or more. Effects have a minus sign here. Shown is part of a subset that was picked to be rich in strong results.

These compounds were tested against human ether-à-go-go-related gene (hERG) potassium channel (human, UniProt Q12809) (assay: primary screen, population patch clamp on CHO cells stably expressing hERG; higher = less effect of the substance).
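Note: peak tail current of the secondary pulse compared with the same well before compound.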

Chain of human ether-à-go-go-related gene (hERG) potassium channel (Q12809 whole entry, looked up): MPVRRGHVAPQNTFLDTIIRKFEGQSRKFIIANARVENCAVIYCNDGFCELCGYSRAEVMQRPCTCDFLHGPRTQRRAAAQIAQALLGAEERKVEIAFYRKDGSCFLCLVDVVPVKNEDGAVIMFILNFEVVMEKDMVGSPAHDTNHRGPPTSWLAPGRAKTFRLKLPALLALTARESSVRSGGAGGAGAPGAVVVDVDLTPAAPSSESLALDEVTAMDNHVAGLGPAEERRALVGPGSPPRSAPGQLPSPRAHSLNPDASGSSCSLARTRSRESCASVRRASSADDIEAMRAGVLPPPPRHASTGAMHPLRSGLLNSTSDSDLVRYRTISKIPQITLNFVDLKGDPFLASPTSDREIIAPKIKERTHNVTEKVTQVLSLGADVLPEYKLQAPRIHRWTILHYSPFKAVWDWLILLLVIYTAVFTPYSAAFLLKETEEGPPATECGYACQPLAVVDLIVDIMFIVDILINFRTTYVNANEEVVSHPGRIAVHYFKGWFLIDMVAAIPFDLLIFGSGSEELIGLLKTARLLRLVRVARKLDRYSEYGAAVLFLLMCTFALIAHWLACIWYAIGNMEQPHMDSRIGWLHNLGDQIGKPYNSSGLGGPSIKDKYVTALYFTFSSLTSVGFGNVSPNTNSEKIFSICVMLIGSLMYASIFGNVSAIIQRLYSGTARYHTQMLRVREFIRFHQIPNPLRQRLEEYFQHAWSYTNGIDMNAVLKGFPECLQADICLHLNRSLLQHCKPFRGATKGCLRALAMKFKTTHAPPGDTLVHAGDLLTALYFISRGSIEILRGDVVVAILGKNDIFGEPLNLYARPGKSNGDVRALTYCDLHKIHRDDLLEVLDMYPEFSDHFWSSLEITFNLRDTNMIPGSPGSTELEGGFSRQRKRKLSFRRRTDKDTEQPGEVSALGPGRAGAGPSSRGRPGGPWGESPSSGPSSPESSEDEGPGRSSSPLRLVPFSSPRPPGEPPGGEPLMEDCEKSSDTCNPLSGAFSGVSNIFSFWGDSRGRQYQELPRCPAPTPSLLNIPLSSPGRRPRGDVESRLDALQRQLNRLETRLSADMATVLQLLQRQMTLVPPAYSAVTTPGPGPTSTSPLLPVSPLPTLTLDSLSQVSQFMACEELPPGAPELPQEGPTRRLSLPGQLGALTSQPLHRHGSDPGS

Row | SMILES | hERG current change (%, negative = inhibition) at 10uM [%]
1 | c1ccc(CN2CCOCCOCCOCC2)cc1 | 15.6
2 | COC(=O)c1ccccc1NC(=S)NC(=O)COc1ccccc1Cl | -4.5
3 | COc1ccc(S(=O)(=O)N2CCCCC2)cc1NC(=O)c1ccc([N+](=O)[O-])o1 | -2.81
4 | Cl.Clc1ccc(COc2ccccc2CNCc2cccnc2)cc1 | -31.1
5 | CC1(C)Cc2c(c(N3CCCC3)nc3sc4c(N5CCNCC5)ncnc4c23)CO1 | -35.2
6 | COc1ccc(C(CCN(Cc2ccc(OC)c(OC)c2)C(C)=O)C(C)C)cc1 (stereo not drawn) | -52.3
7 | COc1ccc(OCC2CNC(=O)O2)cc1 (stereo not drawn) | -26.2
8 | O=C(NC(=S)Nc1ccccc1Br)c1ccc2c(c1)OCO2 | -56.4
9 | O=S(=O)(Oc1ccccc1C(=S)N1CCOCC1)c1ccc(Cl)cc1 | 3.56
10 | C=C(c1ccccc1)P(=O)(O)O | 17.8
11 | CN1CCN(C(CNC(=O)c2ccc(Br)o2)c2ccc(F)cc2)CC1 (stereo not drawn) | -17.5
12 | CCOC(=O)C1(CCCc2ccccc2)CCN(C(=O)CCn2cnnn2)CC1 | -56.6
13 | COc1ccc(C(=O)N/C(=C/c2cccnc2)C(=O)N2CCN(C)CC2)cc1OC | 11.4
14 | COC(=O)C1=C[C@@H](C(=O)OC)[C@@H]2C3=C(C(=O)[C@]2(C)NC(=O)c2ccccc2)[C@H](C)n2c(=O)n(-c4ccccc4)c(=O)n2[C@@H]3C1 | 7.6
15 | CCOC(=O)CCc1c(C)nc(SCCN2CCCC2)c(C#N)c1C | -63.9
16 | CC1Cc2ccccc2N1C(=S)NC(=O)C1(C)CC1(Cl)Cl (stereo not drawn) | 30.1
17 | CC(=O)c1ccc(OCc2cc(=O)n3ccsc3n2)cc1 | -1.4
18 | O=C(CN1CCOCC1)OCCCc1ccccc1 | 9.77
19 | CCOC(=O)C1=C(C)N=c2s/c(=C\c3ccc(O)c([N+](=O)[O-])c3)c(=O)n2C1c1ccccc1OC (stereo not drawn) | -61.7
20 | CC(C)C[C@H]1CN=C(Nc2ccccc2)N1CCC1CCCC1 | -51.5
21 | CCOC(=O)NNc1ccccc1 | 6.88

Row | SMILES | hERG current change (%, negative = inhibition) at 10uM [%]
22 | CCN(CC)S(=O)(=O)c1cccc(NC(=O)COc2ccc(Cl)cc2Br)c1 | 2.59
23 | CSc1nc2c(c(=O)[nH]1)C(c1ccncc1)C(C(=O)OC(C)C)=C(C)N2 (stereo not drawn) | -0.441
24 | Cc1cc2oc(=O)cc(CN3CCOCC3)c2cc1O | -22.6
25 | C=CCSc1nc2c(c(=O)[nH]1)C(C(C)C)C(C#N)=C(N)O2 (stereo not drawn) | 3.05
26 | CC1CCN(C(=O)CNC(=O)Cc2ccccc2)CC1 | 9.53
27 | O=c1n(Cc2ccccc2F)c2ccccc2n1Cc1ccccc1F | 19.4
28 | CCN1CCc2c(sc(NC(=O)c3ccc(S(=O)(=O)N4CCOCC4)cc3)c2C(=O)OC)C1.Cl | -42.2
29 | Cc1cc2oc(=O)cc(CN3CCCCC3C)c2cc1C(C)C (stereo not drawn) | -22
30 | Cc1cc(C)c2cc(CN(CCN(C)C)C(=O)Nc3ccccc3Cl)c(=O)[nH]c2c1 | -55.3
31 | CCCn1c(N)nc2ccccc21 | 8.05
32 | CCCCOc1ccc([N+](=O)[O-])cc1C(=O)O | 24.9
33 | Cc1ccc(NC(=O)c2ccc([N+](=O)[O-])cc2)cc1S(=O)(=O)N(C)C | -39.6
34 | O=C(OCC(=O)N1CCN(C(=O)c2ccco2)CC1)c1cc(S(=O)(=O)Nc2ccc(Cl)cc2)ccc1O | -64.6
35 | Cc1ccc(Nc2nc(N)nc(CSc3nnnn3-c3ccccc3)n2)cc1 | 4.49
36 | Cc1ccc(CN2CCN(Cc3ccc4cccc(F)c4n3)CC2CCO)cc1 (stereo not drawn) | -68.6
37 | CCOc1ccc(S(=O)(=O)N2CCOCC2)cc1NC(=O)CSCC(=O)Nc1ccc(C)cc1 | -18.2
38 | Cc1ccc(OCCn2cnc3c2c(=O)n(C)c(=O)n3C)cc1 | 20
39 | COc1ccc(OCC(O)CN2CCN(CC(O)COc3ccc(OC)cc3)CC2)cc1 (stereo not drawn) | -47.5
40 | O=C(NC1CCN(Cc2ccccc2)CC1)C1CCCN(S(=O)(=O)c2cccc3nonc23)C1 (stereo not drawn) | -55.9
41 | c1ccc(CN2CCC3(CC2)Nc2ccccc2CO3)cc1 | -21.9
42 | CCC(CC)C(=O)N1CCN(c2ccccc2)CC1 | -2.08

Row | SMILES | hERG current change (%, negative = inhibition) at 10uM [%]
43 | O=C(NCc1ccccc1Cl)C1=CC=CN2CCS(=O)(=O)N=C12 | -11.1
44 | CC1CCN(C(=O)CNC(=O)CNC(=O)Cc2ccccc2)CC1 | 4.9
45 | O=C(Nc1cccc(Oc2ccc3c(c2)C(=O)NC3=O)c1)c1ccco1 | -21.8
46 | C=CCN(C(=O)C1CC(=O)N(C2CCCC2)C1)c1nc(-c2ccc(S(C)(=O)=O)cc2)cs1 (stereo not drawn) | -47.1
47 | O=C(CCN1C(=O)/C(=C/c2ccc(F)cc2)SC1=S)Nc1cc([N+](=O)[O-])ccc1O | 15
48 | CC(C)CC(=O)N1CCC(N(CCc2ccccc2)Cc2ccccc2)CC1.O=C(O)C(=O)O | -46.8
49 | Cc1nc(SCCc2ccccc2)[nH]c(=O)c1C | 19.6
50 | CCC(=O)NCCc1nc2cc(NC(=O)Nc3ccccc3)ccc2n1C | 18.8
51 | COc1cc(OC)cc(C(=O)N2CCN(C(=O)c3ccc(OC)c(OC)c3)CC2)c1 | -14
52 | O=S(=O)(Cc1ccccc1)Nc1ccc(S(=O)(=O)N2CCCC2)cc1 | 5.25
53 | Cc1ccc(C)c(N2CCN(C(=O)CCC(=O)N3CCOc4ccc(Cl)cc43)CC2)c1 | -18.9
54 | O=C(COC(=O)CNS(=O)(=O)c1ccccc1)NC12CC3CC(CC(C3)C1)C2 | -18
55 | CC(=O)N(Cc1cccnc1)c1cccc(-c2nc3ccccc3s2)c1 | -51.1
56 | CCN(CC)CC(=O)NN=C(c1ccccc1)c1ccccc1 | -77.6
57 | CC1CCCC(C)N1NC(=O)c1cccc(S(=O)(=O)N2CCc3ccccc32)c1 (stereo not drawn) | -2.22
58 | CCN(CC)C(=O)/C(=C/c1cccc([N+](=O)[O-])c1)NC(=O)c1ccco1 | -25.8
59 | CCOC(=O)N1CCN(Cc2ccc(OCC(O)CN3CCCCC3)cc2)CC1 (stereo not drawn) | 15.7
60 | O=C(NCc1ccccc1)C1CC(=O)N(C2CCCCC2)C1 (stereo not drawn) | 17.8
61 | CCOC(=O)N1CCN(CCC(=O)c2ccc(OC)cc2)CC1.Cl | -18.2
62 | CCN1CCN(C(C(=O)NC2CCCC2)c2cc3c(cc2[N+](=O)[O-])OCO3)CC1 (stereo not drawn) | -1.51
63 | COc1ccc(-c2cc(C#N)nc(N3CCN(C)CC3)n2)cc1 | -42.5

Row | SMILES | hERG current change (%, negative = inhibition) at 10uM [%]
64 | COc1ccc(N2CCN(C(C)C(=O)Nc3nnc(C)s3)CC2)cc1.Cl (stereo not drawn) | -1.41
65 | O=C(CCCc1nc(-c2ccc(Cl)cc2)no1)NC1CCCC1 | -1.19
66 | Cc1cc(Br)c2nc3c(c(C(=O)O)c2c1)CCCCC3 | 4.41
67 | COc1ccc(C(=O)NC(=S)NCc2ccccc2)cc1 | -0.211
68 | O=C(O)c1cc(S(=O)(=O)N2CCCCC2)sc1Cl | 17
69 | Cc1ccc(Cl)cc1N1CCN(C(=O)c2ccc(CS(=O)Cc3ccc(Cl)cc3)o2)CC1 (stereo not drawn) | 13.9
70 | Cc1ccc(C(c2nnnn2CC2CCCO2)N2CCN(Cc3ccccc3)CC2)cc1 (stereo not drawn) | -74.9
71 | CNc1ncc(C(=O)c2ccccc2)s1 | -1.56
72 | COC(=O)c1ccc(CSc2nc(C)nc3c2c(=O)n(C)c(=O)n3C)o1 | 14.7
73 | CN(C)C1=NCCN1CCCC1CCCCC1 | -38.6
74 | COc1ccc2c(c1)C(c1ccc(N3CCOCC3)cc1)=NNC(c1cccnc1)=N2 | -5.34
75 | O=C(O)c1nccnc1C(=O)Nc1ccc(Cl)cn1 | 17.6
76 | COc1ccc(CC(=O)NC2CCCCCC2)c(OC)c1 | -3.09
77 | Cc1cc(Cn2ccnc2)c(C)c([N+](=O)[O-])c1Cn1ccnc1 | -7.19
78 | Cn1c(=O)c2c(nc(SCCN3CCCCC3)n2Cc2ccc(Cl)cc2)n(C)c1=O | -72.3
79 | Cc1ccc([N+](=O)[O-])cc1S(=O)(=O)NCCc1cn2ccccc2n1 | -2.95
80 | COc1cc(NC(=O)c2cccc(C)c2)c(OC)cc1NC(=O)CN1CCOCC1 | -3.88
81 | CC(=O)Nc1ccc(CN(C)CC2CCCN(CCc3cccc(C(F)(F)F)c3)C2)cc1 (stereo not drawn) | -68.4
